Rows were chosen to be rich in hits. Some 0.35% of all compounds tested hit in one or more screens of this group.
PvdQ inh: blocks Pseudomonas aeruginosa PvdQ acylase activity; inhibition, % at 10 µM; purified PvdQ acylase, fluorescence plate reader; 340,000 compounds, 0.063% hits; AID 488965; in the data active = inhibition above about 30%, passing the limit was not always enough;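 also: 0% = vehicle neutral wells and 100% = reference inhibitor wells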
ERAP1 HTS inh: ERAP1 (human) enzyme inhibition; inhibition, % at 10.7 µM; AID 652197; recombinant ERAP1, Leu-AMC fluorescence, 60 min; 340,000 compounds, 0.15% hits;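 active = mean replicate inhibition of at least 30%, or all replicates individually reaching that 30% level; inactive = mean below 30% and not every replicate reaching it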;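 also: 0% = neutral control wells and 100% = L-leucinethiol positive control wells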
ERp5 block: inhibitors of human ERp5; Q15084; ERp5 insulin aggregation, absorbance 650 nm, 90 min; inhibition, % at 9.99 µM; 350,000 compounds, 0.05% hits; AID 651711;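 active = mean replicate inhibition above about 25%, with every replicate also reaching it, limit read from the data, passing the limit was not always enough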
Target sequence (Q15084 whole entry, looked up): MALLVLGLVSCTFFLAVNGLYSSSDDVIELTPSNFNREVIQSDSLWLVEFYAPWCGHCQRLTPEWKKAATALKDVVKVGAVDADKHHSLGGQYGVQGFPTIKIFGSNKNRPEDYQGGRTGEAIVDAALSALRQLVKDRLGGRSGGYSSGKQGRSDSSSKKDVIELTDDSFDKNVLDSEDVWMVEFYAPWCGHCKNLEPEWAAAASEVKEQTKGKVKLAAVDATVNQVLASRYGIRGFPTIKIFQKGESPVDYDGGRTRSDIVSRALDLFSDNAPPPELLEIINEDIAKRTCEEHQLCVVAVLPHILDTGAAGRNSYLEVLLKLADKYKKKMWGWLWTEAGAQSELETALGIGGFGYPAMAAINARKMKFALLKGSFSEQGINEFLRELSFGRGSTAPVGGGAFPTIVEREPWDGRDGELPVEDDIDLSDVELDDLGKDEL
Rtt109 HAT inh: blocks Candida albicans Rtt109/Vps75 acetyltransferase activity | purified Rtt109/Vps75, ThioGlo CoA-SH fluorescence, 4 h | inhibition, % at 34.9 µM | 330,000 compounds, 0.16% hits | AID 540336;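 active = inhibition of at least 50% in every replicate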
PDI inh: PDI (human) enzyme inhibition; PDI insulin aggregation turbidity, A650, 90 min; inhibition, % at 10 µM; 350,000 compounds, 0.052% hits;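 active = mean inhibition across replicates of 30% or more, whatever share of single replicates reach that level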
* marks the source's active call; other numbers are inactive results; ! = not confirmed by another sample.

For Cc1ccc(S(=O)(=O)N(C)C[C@@H]2Oc3ccc(NC(=O)CCN4CCOCC4)cc3C(=O)N([C@@H](C)CO)C[C@@H]2C)cc1 the results were ERAP1 HTS inh 0 and ERp5 block 0.
For O=C(CN1CCOCC1)NCC[C@H]1CC[C@@H](NC(=O)Cc2ccccn2)[C@H](CO)O1 the results were ERAP1 HTS inh 1 and ERp5 block 1.
For N#CCc1nc2n(n1)Cc1ccccc1-2 the results were PvdQ inh 11, Rtt109 HAT inh 73* and PDI inh 7.
COc1ccc2nc(NC(=O)CN3C(=O)NC4(CCCCC4)C3=O)sc2c1 was read as PvdQ inh 5, ERAP1 HTS inh 5, ERp5 block -1, Rtt109 HAT inh 52* and PDI inh -4.
Screening O=C1C2C3C=CC(C4CC34)C2C(=O)N1Cc1ccco1 (centres undefined) returned PvdQ inh 41*, ERAP1 HTS inh -3, ERp5 block 3, Rtt109 HAT inh 8 and PDI inh 0.
For O=[N+]([O-])c1ccc(N2CCN(c3ccccc3)CC2)nc1 the results were PvdQ inh 1, ERAP1 HTS inh 2, ERp5 block 0 and PDI inh -1.
For CN(C)CC(=O)N1CCCCN2[C@H](CO)[C@H](c3ccc(/C=C/c4ccccc4)cc3)[C@@H]2C1 the results were ERAP1 HTS inh 0 and ERp5 block 4.
Cc1cc(CN2C(=O)c3ccccc3C2=O)on1 was read as PvdQ inh -6, Rtt109 HAT inh -2 and PDI inh -3.
O=C(/C=C/c1c(F)cccc1Cl)c1ccc(O)cc1 was read as PvdQ inh 3, ERAP1 HTS inh 3, ERp5 block -1, Rtt109 HAT inh 0 and PDI inh 79*.
For COC(=O)c1[nH]nc2c1C(=O)N(Cc1ccccc1)C2=O the results were PvdQ inh -11, Rtt109 HAT inh 0 and PDI inh -9.
CC1Cc2ccccc2N1C(=O)COC(=O)c1ccc(O)cc1 (centres undefined) was read as PvdQ inh 26, ERAP1 HTS inh 4, ERp5 block -1, Rtt109 HAT inh 52* and PDI inh -1.
Screening Cc1ccc(NC(=O)COc2ccccc2)c(NC(=O)c2ccco2)c1 returned PvdQ inh -5, ERAP1 HTS inh 1, ERp5 block 30*, Rtt109 HAT inh 2 and PDI inh 10.
Screening C[C@@H]1CN([C@H](C)CO)C(=O)c2cc(C#CCN(C)C)cnc2O[C@H]1CN(C)Cc1cccc(F)c1 returned ERAP1 HTS inh 1 and ERp5 block 57*.
For C#CCOCCOCCOCCNc1nc(N2CCN(C(=O)[C@H](CCCN=C(N)N)n3cc(C(N)[C@@H](C)CC)nn3)CC2)nc(N2CCN(C(=O)[C@H](CCCCN)n3cc([C@@H](N)[C@H](C)CC)nn3)CC2)n1 (some centres undefined) the results were PvdQ inh 0, ERAP1 HTS inh -5, ERp5 block 8, Rtt109 HAT inh 54* and PDI inh -1.
For Cc1noc(C)c1S(=O)(=O)Nc1cccc2c1O[C@@H](CN(C)C(=O)Nc1ccc(F)cc1)[C@@H](C)CN([C@@H](C)CO)C2=O the results were ERAP1 HTS inh 9 and ERp5 block -4.
For COc1cccc(S(=O)(=O)N2C[C@@H](O)COC[C@@H]3O[C@@H](CC(=O)Nc4ccccc4)CC[C@H]32)c1 the results were ERAP1 HTS inh -2 and ERp5 block 1.
`CC(=O)Nc1ccc2c(c1)C(=O)N(C)[C@@H]1CC[C@@H](CC(=O)NCC3CC3)O[C@H]1CO2` gave ERAP1 HTS inh 0 and ERp5 block 71*.
Screening CCCCNS(=O)(=O)c1ccc(OC)c(Cl)c1Cl returned PvdQ inh 10, Rtt109 HAT inh -1 and PDI inh -8.
For CCOc1ccc(OCCCC(=O)N2CCN(S(=O)(=O)c3ccc(Cl)cc3)CC2)cc1 the results were PvdQ inh -11, ERAP1 HTS inh 32*, ERp5 block 1, Rtt109 HAT inh -5 and PDI inh -9.
N#CC1=C(S)N(c2ccccc2)C(c2ccc(-c3cccc(Cl)c3)o2)NC1=O (centres undefined) was read as PvdQ inh -10, ERAP1 HTS inh 1, ERp5 block 0, Rtt109 HAT inh 99* and PDI inh 9.
For COC1=C(Br)C(=O)c2ncccc2C1=O the results were PvdQ inh -10, ERAP1 HTS inh 1, ERp5 block 7, Rtt109 HAT inh 8 and PDI inh 47*.

Screening results: PubChem, Broad Institute
